Reference: PubChem BioAssay AID2685 (National Center for Advancing Translational Sciences (NCATS), 2010)
Out of some 320,000 compounds screened, about 2,100 (0.66%) were called active. Roughly 53% stayed inconclusive and do not appear here. The sample holds actives, similar compounds and a random draw of the others, so the mix is not that of the screen. Calls follow the shape of the dose curve; as a rule, active = well fitted inhibition curve with a large enough effect in the signal ratio, with a control signal flat (not every such curve was filed as active); inconclusive = small, poorly fitted or top-dose-only effect, or effect the other way, or a change in a side signal; inactive = flat fitted curve, though single readings scatter; the % refers to the signal ratio.

Test: qHTS Assay for Lipid Storage Modulators in Drosophila S3 Cells;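 as to cell number change: cells counted by Cell Tracker Red CMTPX staining in the red channel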
Conditions: BODIPY lipid droplet fluorescence, 18-24 h, cells fed with added oleic acid; cell number change: measured here: cell count max response; series mostly up to 46.1 µM
Procedure, shortened: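 Drosophila S3 cells got compounds at several concentrations plus oleic acid (400 uM solution). Laser-scanning cytometry with 488 nm excitation read lipid droplets at 500-530 nm and cells at 575-640 nm. Percent activity was relative to 20 uM Triacsin C.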
Potency is read from the fitted curve at half-maximal effect.

SMILES	Potency	cell number change [%]
COc1ccc(NC(=O)Cn2nnc(C(=O)NCCc3ccccc3)c2N)c(OC)c1	inactive	6.1
COc1cc(OC)cc(C(=O)N(Cc2nc(-c3cccc(C)c3)no2)C(C)C)c1	inactive	
CCOC(CCn1c(SCC(=O)NC2CCCC2)nc2ccccc2c1=O)OCC	inactive	7.57
COc1ccccc1CNC(=O)C(c1ccccc1)c1ccccc1	inactive	13.6
O=C(Cn1nc2ccccc2n1)N/N=C/c1ccc(F)cc1	inactive	-8.94
O=C1CSC(c2ccccc2)N1CC(O)c1ccc([N+](=O)[O-])cc1 (stereo not drawn)	inactive	14
CCOc1ccc(CN2CCC(Cc3ccccc3)CC2)cc1	inactive	27.4
Cc1ccc(NC(=O)CNc2cccc(S(=O)(=O)N3CCCCC3)c2)cc1F	1.46 µM (active)	
Cc1ccc(C2C(C#N)=C(N)N(c3ncn[nH]3)C3=C2C(=O)CC(C)(C)C3)cc1 (stereo not drawn)	inactive	
COc1ccccc1-n1c(SCC(=O)Nc2nnc(C)s2)nc2c(c1=O)SCC2	inactive	4.2
O=C(CCCC(=O)OCC(F)(F)C(F)F)Nc1ccc(NC(=O)CCCC(=O)OCC(F)(F)C(F)F)cc1	inactive	25.6
COc1ccc(/C=C2\SC(=S)N(CCC(=O)N3CCCCC3CCO)C2=O)cc1 (stereo not drawn)	20.6 µM (active)	-3.06
COc1cccc(C(=O)COc2cccc(NC(=O)c3ccco3)c2)c1	inactive	29
COc1ccc(C(=O)NNC(=O)CCCCC(=O)NNC(=O)c2ccc(OC)cc2)cc1	inactive	-8.93
c1ccc(CCCNCC2COc3ccccc3O2)cc1 (stereo not drawn)	inactive	19.8
COc1cccc(NC(=O)CC2C(=O)NC3CCCCC3N2C(=O)c2ccc(F)cc2)c1 (stereo not drawn)	inactive	36.9
COc1cccc(-c2ccc(C#N)c(SCC(=O)NCc3ccco3)n2)c1	inactive	0.401
CC1CCN(C(=O)c2ccc3c(c2)NC(=O)/C(=C/c2ccccc2)S3)CC1	inactive	3.29
O=C(NC1CC1)c1ccc(S(=O)(=O)NCC2CCCCC2)cc1	inactive	6.17
CCCNC(=O)CSCc1nc(-c2ccc(SC)cc2)oc1C	inactive	10.2
CCN(CC)CCNc1nc2c(c(=O)n(C)c(=O)n2C)n1C/C=C(/C)Cl	inactive	-1.05
CC(=O)C(Sc1nnnn1-c1ccc(O)cc1)c1ccccc1 (stereo not drawn)	inactive	5.67
CCOC(=O)C(C)(C)NS(=O)(=O)c1ccc(Cl)c([N+](=O)[O-])c1	20.6 µM (active)	-25
CC(/C=N/NC(=O)c1cccnc1)=C\c1ccco1	inactive	4.96

SMILES	Potency	cell number change [%]
O=C(Nc1c2c(nn1-c1ccccc1)CS(=O)C2)c1ccc2c(c1)OCO2 (stereo not drawn)	inactive	12.2
CCNc1nc(NCC)n2c(SCC(=O)c3ccccc3Cl)nnc2n1	inactive	
O=C(Nc1ccc(O)cc1)N1CCOCC1	inactive	20
COc1ccc(N2CCN(C(=O)CCCn3c(=O)c4cccn4c4cccnc43)CC2)cc1	inactive	22.2
O=C(Cn1nc(Cc2cccnc2)c2ccccc2c1=O)Nc1cccnc1Cl	inactive	1.33
COc1ccccc1N1CCN(C(c2cc3cc(C)ccc3[nH]c2=O)c2nnnn2C2CCCC2)CC1 (stereo not drawn)	inactive	10.4
CCn1c(CNc2ccc(C)cc2)nnc1SCC(=O)NCc1ccccc1	inactive	-12.4
O=C(Cc1cccs1)Nc1ccccc1F	inactive	10.1
COc1ccc(OC)c(/C=C/C(=O)N2CCN(S(=O)(=O)c3cc(C)ccc3C)CC2)c1	inactive	6.55
O=C(/C=C/c1cn(-c2ccccc2)nc1-c1cccnc1)N1CCCC1	inactive	-19.7
O=c1c(Cl)c(NCc2ccco2)cnn1C12CC3CC(CC(C3)C1)C2	inactive	-8.21
CC1(C)CC(=O)C2=C(C1)OC(N)=C(C#N)C2c1ccsc1 (stereo not drawn)	inactive	
O=C(N/N=C/c1cccnc1)c1ccc(NC(=O)c2ccc(Cl)cc2)cc1	0.13 µM (active)	0.451
Cn1c(=O)c(C(=O)NNC(=O)c2ccc(Br)cc2)c(O)c2ccccc21	16.4 µM (active)	12.5
CCCC(=O)Nc1ccc2oc(=O)ccc2c1	inactive	-4.63
O=C1C2C(c3ccccc3)CC=CC2[C@H](c2ccc(C(F)(F)F)cc2)N1Cc1ccccc1 (stereo partly drawn)	18.4 µM (active)	
COc1c(Br)cc(Br)cc1C(=O)O	20.6 µM (active)	-14.5
CCN(CC)C(=O)c1cccc(NC(=O)CC23CC4CC(CC(C4)C2)C3)c1	0.231 µM (active)	17.9
Cc1cc(Br)ccc1NC(=O)C(C)c1ccc([N+](=O)[O-])cc1 (stereo not drawn)	inactive	6.98
NCCNC[C@@H]1COC2(CCCCCCCCCCC2)O1	inactive	6.45
CNc1c(NS(=O)(=O)c2cc(OC)ccc2OC)c(=O)oc2ccccc12	inactive	-19.8
COc1ccccc1CNC(=O)CCCc1nnc2n(C)c(=O)c3sccc3n12	1.3 µM (active)	11.8
COc1ccc(-n2nc3c(c2NC(=O)CCCl)CSC3)cc1	inactive	1.89
